# Bioassay records from PubChem.
# An excerpt weighted towards active compounds, which were near 28% of everything screened.
# DAT uptake mod = human DAT dopamine uptake with cocaine, either direction; LLC-PK1 hDAT cells, [14C]-dopamine uptake with cocaine IC80; actives deviate in either direction; Q01959; B-score at 10 µM; actives 1.3% (n = 110,000); AID 449768;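 active means Z score or B-score, a plate-position-corrected score, falls beyond the plate's 99.7% confidence bounds, in either direction; inactive means both scores lie inside the 99.7% bounds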;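 further: scored against the spread of the other compound wells on the same plate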
# CYP2C9 act = increases human cytochrome P450 2C9 activity; AID 1024; actives 1.4% (n = 96,000); activation factor at 5 µM; recombinant CYP2C9, luciferin-H conversion, luminescence; hits give high values; factor 1 = untreated enzyme, 0 = blocked; P11712;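 active means activation factor of 2 or more for CYP2C9 at a 5 µM dose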;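 further: 0 = sulfaphenazole-blocked wells and 1 = vehicle-only wells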
# Target sequence (P11712 whole entry, looked up): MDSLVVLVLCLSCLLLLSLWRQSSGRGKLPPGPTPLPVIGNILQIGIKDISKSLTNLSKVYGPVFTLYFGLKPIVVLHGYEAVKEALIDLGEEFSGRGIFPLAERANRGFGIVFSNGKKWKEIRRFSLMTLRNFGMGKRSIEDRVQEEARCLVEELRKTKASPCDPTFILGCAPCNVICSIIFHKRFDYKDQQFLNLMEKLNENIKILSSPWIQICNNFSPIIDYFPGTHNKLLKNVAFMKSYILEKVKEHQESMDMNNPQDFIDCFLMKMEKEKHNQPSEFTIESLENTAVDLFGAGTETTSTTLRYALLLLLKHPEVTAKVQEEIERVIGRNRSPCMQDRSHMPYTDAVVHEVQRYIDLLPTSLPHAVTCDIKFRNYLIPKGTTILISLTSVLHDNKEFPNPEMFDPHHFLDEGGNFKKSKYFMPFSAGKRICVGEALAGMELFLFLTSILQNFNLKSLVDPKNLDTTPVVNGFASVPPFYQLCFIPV
# CYP2C19 inh = blocks human cytochrome P450 2C19; P33261; actives 21% (n = 96,000); inhibition, % at 5 µM; AID 778; CYP2C19 Supersomes, luciferin-H EGE luminescence, 30 min;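 active means CYP2C19 inhibition above a set limit at 5 µM in the primary screen, cut at about 50% in these data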;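 further: plate controls were negative control wells for no effect and 2.5 mM tranylcypromine positive control for full effect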
# D1 allo mod = allosteric modulators of human D1 dopamine receptor. P21728. HEK293 D1, CRE-luciferase, dopamine EC30 potentiation; actives deviate in either direction. B-score at 10 µM. actives 5.9% (n = 58,000). AID 641;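 active means luminescence count or its row- and column-corrected plate score outside the 99.7% band of the plate's sample wells, on either side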
# CYP2C19 activ = cytochrome P450 2C19 (human) activation | recombinant CYP2C19, luciferin-H EGE luminescence; hits give high values; 0 = fully inhibited enzyme, 1 = untreated enzyme | P33261 | AID 1025 | activation factor at 5 µM | 96,000 tested, under 10 active;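 active means activation factor of at least 2 at 5 µM in the primary screen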;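 further: 0 = wells with 2.5 mM tranylcypromine and 1 = vehicle-only wells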
# CYP2C9 inh = blocks human cytochrome P450 2C9 | CYP2C9 Supersomes, luciferin-H conversion, luminescence | P11712 | actives 20% (n = 96,000) | inhibition, % at 5 µM;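 active means blocking of liver enzyme CYP2C9 beyond about 50% at 5 µM, limit read from the data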
# Numbers without * were called inactive; / = no result given.
SMILES,DAT uptake mod,CYP2C9 act,CYP2C19 inh,D1 allo mod,CYP2C19 activ,CYP2C9 inh
CCCCCOc1ccc(CN2CCOCC2)cc1Cl,0.83,0.4,76*,-1.7,0.2,55*
Cc1ccc(C)c(OCC(=O)Nc2nonc2NC(=O)COc2cc(C)ccc2C)c1,-0.27,0.2,15,0.056,0.8,77*
OCCN1CCN(Cc2cc(Cl)c3cccnc3c2O)CC1,0.92,0.8,8,/,0.9,16
CC(C)(C)N1CC(c2nc3ccccc3n2CCOc2ccccc2)CC1=O (stereo not drawn),1.2,0.2,62*,/,0.4,83*
O=C1c2cccc3c(N4CCCCC4)ccc(c23)C(=O)N1CCO,0.29,0.6,27,/,0.7,43
O=C1c2ccccc2C(=O)N1CCC(=O)N1CCCc2ccccc21,1.3,1,32,1.6,0.7,5
CCOC(=O)C1CCCN(C(=O)c2ccccc2SCCOC)C1 (stereo not drawn),-0.22,0.3,61*,-0.056,0.4,68*
Cc1ccc2nc(SCC(=O)Nc3cc(C)on3)[nH]c2c1,-0.0029,0.2,76*,-0.25,0.2,78*
CN1CCN(c2nc3c(c(=O)n(C)c(=O)n3C)n2CCSc2nc3ccccc3s2)CC1,-0.052,/,/,0.53,/,/
COc1ccccc1NC(=O)CN1CCN(C2c3ccccc3-c3ccccc32)CC1,0.42,0,81*,0.044,0.2,96*
COC(=O)c1cccc(NC(=O)CSc2nc3cccnc3n2C)c1,1,0.4,68*,-0.16,0.3,59*
COc1ccccc1NS(=O)(=O)c1cc(Cl)ccc1OC,1.1,0.5,97*,0.47,0,48
Cc1ccccc1NC(=O)CN(c1ccc(F)cc1)S(C)(=O)=O,0.3,0.9,33,-0.17,0.7,7
Cc1ccc(C(=O)Nc2cccc(C(=O)NCc3ccco3)c2)cc1,0.022,0.2,12,/,0.9,83*
Cc1c(N=Cc2ccc(-c3ccc(Cl)cc3)o2)c(=O)n(-c2ccccc2)n1C,0.036,0.8,59*,-1,0.4,18
CCOC(=O)c1c(C)c(C(=O)NCCOC)c(C)n1CC,-0.98,1,21,/,0.8,-2
N#CCCn1cc(C(CC(=O)c2ccc(Br)cc2)C(=O)O)c2ccccc21 (stereo not drawn),-0.27,0.4,29,-0.0049,0.7,58*
Cc1c(O)ccc(C(=O)COc2ccccc2F)c1O,-0.034,1,69*,-0.26,0.3,-2
c1ccc(-n2nnnc2SCc2cccc3nsnc23)cc1,-0.12,0.6,-2,0.98,1,38
Cc1cc(C)c2c(=O)[nH]c(SCC(=O)NCCc3ccccc3)nc2n1,0.3,/,/,/,/,/
Cc1cnc(NC(=O)CSc2ncc(-c3ccccc3)n2Cc2ccco2)s1,0.12,0.3,32,0.015,0.7,73*
CCC(Cc1ccccc1)NC(=O)C1CCN(S(=O)(=O)c2c(C)noc2C)CC1 (stereo not drawn),-1.9,0.9,-20,/,1.2,11
Cc1ccc(C)c(N(CC(N)=O)S(C)(=O)=O)c1,-0.015,1.1,-7,1,1.1,-14
CC[C@H](C)C(C(=O)N1CCN(C(=O)OC(C)(C)C)CC1)n1cc(C(CC(C)C)NC(=O)OC(C)(C)C)nn1 (stereo partly drawn),-0.38,/,/,/,/,/
Cc1nnc(SCC(=O)c2c(N)n(C)c(=O)n(C)c2=O)n1Cc1ccccc1,-0.39,1.1,-12,0.076,1.1,-14
SMILES,DAT uptake mod,CYP2C9 act,CYP2C19 inh,D1 allo mod,CYP2C19 activ,CYP2C9 inh
O=C(CN1CCOCC1)Nc1nc2ccc(Br)cc2s1,-0.37,0.3,15,/,0.8,65*
CCOc1cc(/C=C2\N=C(SC)SC2=O)cc([N+](=O)[O-])c1OC(C)=O,/,0.3,-2,/,1,71*
O=C(CCN1CCN(c2ccccc2F)CC1)Nc1ccc2c(c1)OCO2,0.49,0.1,71*,-0.031,0.3,88*
COc1ccc2nc(C(F)(F)C(F)(F)F)c(C#N)c(N)c2c1,0.21,0.7,2,/,1,26
O=C(Nc1ccn(Cc2ccccc2F)n1)c1ccc(COc2ccccc2Cl)cc1,/,0.1,79*,/,0.2,86*
COc1ccccc1N(CN1CCCC1=O)C(=O)COc1ccccc1,-0.42,0.9,8,/,0.9,7
C=CCOc1c2ccc(C(=O)NCc3ccc(C)cc3)cc2nn1C,1,1.1,13,/,0.9,-5
